Assay results: PubChem BioAssay AID932 (The Scripps Research Institute Molecular Screening Center, 2007)
The campaign covered roughly 200,000 compounds. About 5,100 (2.5%) were called active. Only a selection was taken, and actives are over-represented in it overall. Values without a mark were called inactive.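 How the source made its calls: active means activation above the screen-wide mean activation plus 3 SD (cut at about 130% in these data); inactive means the rest.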

Assay: STAT1 signaling activators, primary screen, cell-based, HTS, luciferase reporter (AID 932);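 further: raw ratio to IFN-gamma control signal so 100% means no change and 0% no light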
Settings: NIH 3T3 STAT1-luciferase reporter, IFN-gamma, luminescence; at 5.5 µM; hits give high values; 100% = IFN-gamma alone, no compound

SMILES	activation (% of control)
COC(=O)[C@H]1Cc2cnoc2C[C@]1(C)C(=O)O	106%
COc1ccc(C(=O)COC(=O)c2ccc3ccccc3n2)cc1	103%
CCOc1ccc(S(=O)(=O)Nc2ccncc2)c(C)c1C	97%
c1ccc(-c2[nH]ncc2-c2nc3ccccc3[nH]2)cc1	89.6%
C/C(=N\NC(=S)NC(C)C)c1ccc(C(C)(C)C)cc1	94.3%
O=C(Nc1ccc2c(c1)OCCO2)C1CCCN(c2ncccn2)C1 (stereo unspecified)	143% (active)
O=C(CS(=O)(=O)Cc1ccccc1)NCC1CCCO1 (stereo unspecified)	94.5%
COc1ccc(-n2c(C)cc(C(=O)CSc3nnc(-c4cccs4)o3)c2C)cc1	85.5%
CCCCn1c(=O)c(C(C)=O)c(O)c2ccccc21	95.7%
COc1ccc(-c2cn(-c3ccc(OC)cc3)c(=S)[nH]2)cc1	110%
Cc1cc(N/C=C\C(=O)c2ccc(Cl)c(Cl)c2)no1	135% (active)
CC(N=Cc1nc(-c2ccccc2)oc1O)c1ccccc1 (stereo unspecified)	104%
Cc1ccc(NC(=O)Nc2ccccc2)c(Br)c1	164% (active)
OC(c1nnc(-c2ccccc2)o1)c1cccs1 (stereo unspecified)	117%
Cc1nonc1NC(=O)CSc1nc2ccccc2cc1C#N	117%
Cc1nnnn1/C(=C\c1ccccc1)C(=O)OCC(=O)N1CC2(C)CC1CC(C)(C)C2 (stereo unspecified)	99.2%
CC(=O)c1cc(C#N)c(SCC(=O)Nc2nccs2)nc1C	108%
CCOC(=O)NC(=O)C(=CNc1cccc(OC)c1)C(=O)NC(=O)OCC	93.9%
CCOCCCNC(=O)C(NC(=O)Cc1c[nH]c2ccccc12)c1ccc(OC)cc1 (stereo unspecified)	87.9%
O=C(Nc1ccccc1)c1ccc2nsnc2c1	113%
CCNC(=O)c1ccc(OCC(=O)Nc2ccc(F)cc2)c(OC)c1	105%
C/C(=N/NS(=O)(=O)c1ccccc1)c1ccc(NC(=O)C(F)(F)F)cc1	105%
Cc1ccc(COc2ccc(C(=O)NN)cc2)cc1	116%
Cc1ccsc1C(=O)N/N=C/c1ccc([N+](=O)[O-])cc1	146% (active)
COc1ccc(-c2csc(Nc3ccccn3)n2)cc1	110%
CCN1CC(CN(C)Cc2nc(-c3ccc(Cl)cc3)no2)CC1=O (stereo unspecified)	96.3%

SMILES	activation (% of control)
Cc1ccnc(N2CCCC(C(=O)Nc3cc(F)ccc3C)C2)n1 (stereo unspecified)	104%
COc1ccc(-n2nnnc2-c2nc3ccccc3s2)cc1	166% (active)
Cc1ccc(NC(=O)c2cccs2)cc1S(=O)(=O)N(C)C	101%
O=C(NC(CC(=O)N1CCN(c2ccccc2)CC1)c1ccccc1)c1ccccc1Cl (stereo unspecified)	95%
CCOC(=O)c1ccc2c(c1)nc(C)n2CC	130% (active)
CCC(=O)Nc1cccc(NC(=O)c2cccnc2)c1	98.6%
Cc1cc(=O)[nH]c(N/N=C/c2c(C)nn(-c3ccccc3Cl)c2Cl)n1	100%
O=C(Nc1ccc(Cl)cn1)Nc1cccs1	123%
CN(C)CCn1c(=S)[nH]c2ccc(Cl)cc2c1=O	95.1%
COc1cc(-c2cc(C(=O)OCC(=O)Nc3ccc4c(c3)OCO4)c3ccccc3n2)cc(OC)c1OC	91.2%
CN1CCCC(OC(=O)COc2ccc(Br)cc2)C1 (stereo unspecified)	101%
CCn1c(C(C)C)n[nH]c1=S	103%
Nc1nnnn1CC(=O)N/N=C/c1ccc(-c2cccc(Cl)c2)o1	94.7%
c1cnc(Nc2nc(-c3ccc4ccccc4c3)cs2)nc1	164% (active)
C=CCNC(=O)COC(=O)c1ccccc1C(=O)N(C)C1CCCCC1	95.6%
O=C(O)CC1S/C(=N\N=C/c2ccccc2O)N(c2ccc(O)cc2)C1=O (stereo unspecified)	102%
COc1ccc(NC(=O)Nc2ccc3nc(C)c(C)nc3c2)cc1	103%
Cc1ccc(SCC(=O)c2sc(-c3ccccc3)nc2C)cc1	102%
COc1ccc(-c2cn3cccnc3n2)cc1	118%
O=C(Nc1ccc(Sc2ccc(Br)cc2)cc1)c1ccco1	93.9%
CCn1c(C)nc2cc(C(=O)NNS(=O)(=O)c3ccc(C)cc3C)ccc21	95%
Cc1nnc(CN(C)Cc2cn[nH]c2-c2ccc(-c3ccccc3)cc2)o1	114%
CCC(C)(NC(=O)c1ccccn1)C(=O)NC1CCCCC1 (stereo unspecified)	95.5%
Cc1nnc(SCC2=C(C(=O)O)N3C(=O)C(NC(=O)Cn4nc(C)c(Cl)c4C)C3SC2)s1 (stereo unspecified)	99.2%
COC(=O)COc1cccc2c(=O)n(CC(=O)NCCc3ccc(OC)c(OC)c3)ccc12	100%
O=C1Nc2cc(Cl)c(Cl)cc2N(O)N1c1ccccc1Cl	82.7%

SMILES	activation (% of control)
O=C(Cc1nn[nH]n1)NCCC1=CCCCC1	94.3%
O=C(Nc1ccc2c(c1)C(=O)OC2)Nc1cccc2ccccc12	93.7%
CCOC(=O)N1CCN(C(=O)C2CCN(Cc3ccc(OC)cc3OC)CC2)CC1	94.7%
Brc1ccc2nc(N3CCCC3)sc2c1	134% (active)
CC(C)(C)c1ccc(/C=C/C(=O)Nc2ncccn2)cc1	138% (active)
Cc1cc(Br)ccc1NC(=O)C1CCCO1 (stereo unspecified)	107%
COc1cc(CNc2ncn[nH]2)ccc1OCc1ccccc1C	131% (active)
CC(=O)Nc1ccc(S(=O)(=O)Oc2ccc(/C=N/N=C3/NC(=O)C(CC(=O)O)S3)cc2)cc1 (stereo unspecified)	97.8%
COc1ccc2nc(/N=C(\N)NC(=O)Nc3ccccc3)nc(C)c2c1	104%
Cc1nnc(NC(=O)/C=C/c2ccco2)s1	105%
Cc1nc2ccccc2nc(C)c1=NOCc1ccc(Cl)cc1Cl	111%
CC(=O)c1c(C)[nH]c(C(=O)OCC(=O)NCCC(C)C)c1C	86.3%
O=C(O)Cc1ccc(NC(=O)c2cccs2)cc1	89.8%
N/C(=N\OC(=O)c1cc(-c2ccccc2)nc2ccccc12)c1ccncc1	99.8%
CCOc1ccc2nc(NCCNS(=O)(=O)c3ccccc3)c(C#N)cc2c1	102%
Cc1ccnc(NC(=O)c2ccoc2C)c1	127%
Cc1ccc(C(=O)CNc2ccc(F)cc2)cc1	111%
O=C(NCc1ccccc1Cl)c1csc2c1CCCCC2	107%
COc1ccc(C(=O)Nc2nncs2)c(OC)c1	131% (active)
O=C(NC1CCCC1)c1ccc(Br)s1	108%
Cc1ccc(-c2csc(NC(=O)c3cccs3)n2)cc1	123%
Cc1cccc(NC(=O)c2ccc3nsnc3c2)c1C	104%
O=C(CCn1c(SCC(=O)c2ccccc2)nc2ccccc2c1=O)NCc1ccc(F)cc1	94.6%
O=C(NC1=NCCS1)c1ccc(Cl)s1	141% (active)
O=C(Nc1nc(-c2cccnc2)cs1)c1ccccc1F	141% (active)
CC(C)OC(=O)CN1CCN(c2ccc(Cl)cc2)CC1	92.2%

SMILES	activation (% of control)
CC(C)C(NC(=O)c1ccc(Cl)cc1)C(=O)O (stereo unspecified)	110%
CC1CCCN(c2ccc(C(=O)NCCc3ccccc3)cn2)C1 (stereo unspecified)	147% (active)
CC(=O)c1sc(N/N=C/c2ccc(C(C)C)cc2)nc1C	158% (active)
COc1ccc(-c2csc(NC(=O)CCCc3cccs3)n2)cc1	91.3%
CC(=O)NCC(=O)N(Cc1ccco1)C1(C(=O)NC2CCCC2)CCCCC1	89.9%
CC1CCC(NC(=O)C2c3ccccc3C(=O)N2Cc2ccc3c(c2)OCO3)CC1 (stereo unspecified)	89.6%
Cc1cc(C)nc(NS(=O)(=O)c2ccc(N/C=C\C(=O)c3cccs3)cc2)n1	135% (active)
O=C(c1cc(-c2ccccc2O)on1)N1CCCC1	108%
Cc1cc2nc(SCCN3CCOCC3)[nH]c2cc1C	152% (active)
O=C(Nc1ccn(Cc2ccccc2F)n1)c1ccc(COc2ccc(Cl)cc2Cl)o1	105%
O=C(c1ccc(Cl)cc1)c1cnc(Nc2ccccc2)s1	119%
CCCCN(CC)C(=S)Nc1ccc2nc3n(c(=O)c2c1)CCCCC3	91%
COc1ccc(/C(N)=N/OC(=O)Cc2ccccc2)cc1	142% (active)
CCOC(=O)N1CCC(NC(=O)c2ccc3nc(N4CCOCC4)sc3c2)CC1	102%
C=CCC1(CC=C)CCCN1C(=O)CC1C(=O)NCCN1Cc1ccccc1OC (stereo unspecified)	98.1%
O=C(CSc1ccsc1[N+](=O)[O-])N1CCCCC1	94.8%
COc1ccc2nc(NC(=O)c3ccc(Br)s3)sc2c1	158% (active)
COc1ccc(OC)c2[nH]c(=O)c(CCNC(=O)C(=O)c3c[nH]c4ccccc34)cc12	95.3%
O=C(/C=C/c1ccc(Cl)cc1)Nc1ccc(S(=O)(=O)Nc2ncccn2)cc1	107%
C=CCNC(=O)/C=C/c1ccc(C(C)C)cc1	120%
O=C(CC1C(=O)NCCN1Cc1ccc(-c2ccccc2)cc1)NCC1CCOCC1 (stereo unspecified)	102%
Cc1ccc(S(=O)(=O)N2CCC(C(=O)NCC3CCCO3)CC2)cc1 (stereo unspecified)	99.9%
CCCC(=O)N=c1sc2cccc(F)c2n1C	114%
